SMILES strings stand for the structures. Calls of active or inactive are those of the source. The calls were made as follows: active = hit-call score of the fitted dose curve at least 0.9, where 1 is the maximum; inactive = score below 0.9.

This assay can be described thus: CEETOX_H295R_TESTO: CeeTox H295R High-throughput Steroidogenesis Assay for Testosterone (TESTO) (AID 2283457).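 As to AC50: cells exposed to chemicals for 48 h before medium collection.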 The settings on record: actives raise or lower the signal. In a few lines:
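Steroidogenesis in H295R cells following OECD 456 with minor changes; 48 h exposure. Medium testosterone by HPLC-MS/MS, DMSO as baseline, with MTT viability run in parallel.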
Turning to `CCN(CC)c1ccc(N=Nc2ccccc2)cc1`, the result was inactive.

For orientation: AC50 means the concentration giving half of the maximal activity seen. Consider `CCn1c2ccccc2c2ccccc21`, for which the AC50 is 50 µM (active).

Consider `Cc1cc(O)c(C(C)(C)C)cc1C(C)(C)C`, for which the molecule was classed as inactive.

In the case of `O=C1C=CC(=O)N1c1ccccc1`, the outcome was inactive.

Take `O=C(c1ccccc1)c1ccc(Cl)cc1`: the molecule was called inactive.

`CCN(CC)c1ccc(C=O)cc1`: the molecule was called inactive.

For the molecule `Oc1ccc2c(c1)CCC2`, the result was inactive.

As to `CCCCCCCCCc1ccc(OCCO)cc1`, the molecule was called inactive.

On to `O=C1c2ccccc2C(=O)c2c(Cl)cccc21`, for which the molecule was classed as inactive.

For the molecule `CCCCCCCCCCCCC[N+](C)(C)Cc1ccccc1`, the result was inactive.

Take `CC1CCCCC1`: the result was inactive.

Consider `CCOCOCC`, for which the call was inactive.

Take `Cc1cccc(C)n1`: the result was inactive.

As for `CSc1ccc(O)cc1C`, the molecule was called inactive.

Take `C[C@]12CC[C@H]3C(=CCc4cc(O)ccc43)[C@@H]1CCC2=O`: the AC50 is 4.29 µM (active).

Source of the values: PubChem BioAssay (EPA / NIEHS).
